Consider ten compounds from PubChem BioAssay.

Unmarked numbers belong to inactive results. Calls of active or inactive are those of the source. Unless noted, no stated cut-off is given here; in the data, active means inhibition above about 42%; inactive means the rest.

Test [1] in a line: StAR promoter reporter inhibitors, counter-screen for LRH-1 inverse agonist project, cell-based, luminescence, high throughput (AID 651611; in the data active means inhibition above about 28%). As to conditions: StAR promoter luciferase reporter counterscreen, at 3.6 µM, stronger effect = higher value. For orientation: A counterscreen serves to expose hits that act by an unwanted route or on another target.
The target in test [2] is Nuclear receptor subfamily 5 group A member 2 (Homo sapiens) (UniProt O00482). Briefly: NR5A2 activity suppression in reporter cells – cell-based, luminescence, confirmation (AID 651613).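 Further: HEK293T cells co-transfected with LRH-1 and StAR promoter luciferase reporter; 0% = vehicle wells and 100% = parental cells lacking receptor.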 As to conditions: cell-based LRH-1 luciferase reporter, inverse agonism; at 3.6 µM; stronger effect = higher value. In general terms: In a reporter assay the amount or activity of a reporter protein is the signal.

Test [3] has as its target Steroidogenic factor 1 (Homo sapiens) (UniProt Q13285). Briefly: inverse agonism at SF1 nuclear receptor – cell-based, luminescence, high throughput, counter-screen for LRH-1 inverse agonist project (AID 651614; in the data active means inhibition above about 44%;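 further: cells cotransfected with StAR promoter reporter and SF1 expression vector; 0% = vehicle on cells with receptor and 100% = vehicle on cells lacking receptor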). The following applies: cell-based SF1 luciferase reporter, at 3.6 µM, stronger effect = higher value.
Test [4] is described as follows: compounds suppressing VP16-driven luciferase signal – cell-based, luminescence, high throughput, counter-screen for LRH-1 inverse agonist project (AID 651615; in the data active means inhibition above about 33%). As to conditions: Gal4-VP16 luciferase reporter cells, at 3.6 µM, stronger effect = higher value.

Chain of Steroidogenic factor 1 (Homo sapiens) (Q13285 whole entry, looked up, the tested form may be a part): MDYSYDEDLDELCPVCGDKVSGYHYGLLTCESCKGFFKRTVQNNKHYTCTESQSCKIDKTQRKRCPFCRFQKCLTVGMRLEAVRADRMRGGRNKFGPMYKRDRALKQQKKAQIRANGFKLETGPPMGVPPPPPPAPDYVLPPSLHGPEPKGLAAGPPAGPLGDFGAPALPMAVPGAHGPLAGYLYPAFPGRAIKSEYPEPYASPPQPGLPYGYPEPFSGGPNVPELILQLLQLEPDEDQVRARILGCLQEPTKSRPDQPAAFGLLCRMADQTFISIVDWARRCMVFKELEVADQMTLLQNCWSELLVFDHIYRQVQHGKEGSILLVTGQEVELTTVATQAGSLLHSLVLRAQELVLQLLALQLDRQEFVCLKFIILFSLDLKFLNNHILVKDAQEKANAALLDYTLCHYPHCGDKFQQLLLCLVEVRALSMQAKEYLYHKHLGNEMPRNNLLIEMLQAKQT
Chain of Nuclear receptor subfamily 5 group A member 2 (Homo sapiens) (O00482 whole entry, looked up): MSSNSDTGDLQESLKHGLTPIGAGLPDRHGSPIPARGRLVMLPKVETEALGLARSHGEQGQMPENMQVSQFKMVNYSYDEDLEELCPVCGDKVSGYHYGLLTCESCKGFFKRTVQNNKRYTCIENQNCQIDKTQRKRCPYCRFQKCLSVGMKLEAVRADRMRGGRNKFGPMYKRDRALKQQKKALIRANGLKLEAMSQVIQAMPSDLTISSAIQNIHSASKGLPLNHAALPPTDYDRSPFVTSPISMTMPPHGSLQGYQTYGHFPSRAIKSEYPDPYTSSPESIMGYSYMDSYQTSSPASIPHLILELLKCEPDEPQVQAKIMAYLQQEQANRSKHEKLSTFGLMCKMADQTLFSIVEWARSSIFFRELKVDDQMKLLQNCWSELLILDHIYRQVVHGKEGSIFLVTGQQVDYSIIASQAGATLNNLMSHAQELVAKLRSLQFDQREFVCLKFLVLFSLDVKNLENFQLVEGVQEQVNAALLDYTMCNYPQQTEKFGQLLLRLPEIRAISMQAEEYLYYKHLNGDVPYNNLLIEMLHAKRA

As a reminder, the inhibition is the drop in the measured response relative to a control, in per cent. With `Cc1sc2ncnc(NCC(O)c3ccc([N+](=O)[O-])cc3)c2c1C` (stereo not given), the inhibition was 15.4% in test [1], 51.7% (active) in test [2], 53.5% (active) in test [3] and 42.1% (active) in test [4].
Regarding `Cc1cc([N+](=O)[O-])ccc1NC(=O)CSc1nnc(C)n1C`, the inhibition was -1.6% in test [1], 60.6% (active) in test [2], 47.1% (active) in test [3] and -3.16% in test [4].
With `COc1ccc(C2=Nn3c(nnc3-c3ccccc3OC)SC2)cc1OC1CCOC1` (stereo not given), the inhibition in test [1] was 54.4% (active); in test [2], 69.1% (active); in test [3], 71.1% (active); in test [4], 19.3%.
In the case of `Cc1cc(OCC(=O)NC2CC2)c2c(C)cc(=O)oc2c1`, the inhibition is 18.9% in test [1], 65.5% (active) in test [2], 58.2% (active) in test [3] and -8.04% in test [4].
As for `CC(NC(=O)CCl)c1ccc(Cl)c(Cl)c1` (stereo not given), the inhibition is 32.8% (active) in test [1], 69.4% (active) in test [2], 67.3% (active) in test [3] and -15.3% in test [4].
With `COC(=O)c1ccc(NC(=O)CSC2=NCCN2)cc1`, the inhibition is -0.27% in test [1], 54.5% (active) in test [2], 43.8% (active) in test [3] and 4.09% in test [4].
As to `Cn1c(CN2CCN(c3cccc(Cl)c3)CC2)nc2ccccc21`, the inhibition was -11.3% in test [1], 23.1% in test [2], 36.9% in test [3] and -12.9% in test [4].
For `N#Cc1cc([N+](=O)[O-])ccc1NC(=O)COC(=O)C1CCC(=O)N1` (stereo not given), the inhibition in test [1] was 15.6%; in test [2], 53.7% (active); in test [3] it was 48.9% (active); in test [4], -3.83%.
As to `C=CCNc1nc2c(c(=O)n(C)c(=O)n2C)n1CCCCCC`, the inhibition in test [1] is 28.9% (active); in test [2] it was 73% (active); in test [3], 54.9% (active); in test [4], 47.2% (active).
Take `CCOc1ccc(S(=O)(=O)NCc2ccncc2)cc1`: the inhibition in test [1] was 25.8%; in test [2], 61.1% (active); in test [3] it was 59.4% (active); in test [4], 51.8% (active).
